# From PubChem BioAssay (NCATS)
# Records with an inconclusive call do not appear. The source made the active and inactive calls. Calls come from the whole dose curve; as a rule, active = well fitted cell-killing curve with a large enough effect; inconclusive = small, poorly fitted or top-dose-only effect; inactive = flat fitted curve, though single readings scatter.
# Experiment: qHTS of pediatric cancer cell lines to identify multiple opportunities for drug repurposing: Primary screen for BT-37 cells (AID 1347094)
# Details: BT-37 viability, CellTiter-Glo luminescence, 48 h; series mostly up to 57.3 µM; activity change, negative = cytotoxic: at the top concentration
# Source text: Drug repurposing or repositioning has been offered as a strategy for drug development in oncology programs. This approach has special potential for childhood cancers and other rare or orphan diseases, where the expected return on new drug development has been a disincentive to pharmaceuticals. […] In this project we exploit the poly-pharmacology of drugs to discover new indications via phenotypic screening of a panel of 19 well-characterized cell lines derived from solid tumors seen in children and adolescents. The goal is to identify approved drugs with previously unrecognized anticancer properties that has the potential to reveal new mechanisms and biological processes involved in carcinogenesis or drug resistance. We employed a titration-based paradigm (quantitative high-throughput screening or qHTS), where all compounds were tested at multiple concentrations for their effect on cell viability. Concentration-response curves (CRCs) were derived directly from the primary screen, and both potency and efficacy values were used to identify compounds with robust bioactivity profiles. We screened the NIH Chemical Genomics Center (NCGC) Pharmaceutical Collection (NPC) and Mechanism Interrogation Plate (MIPE) small molecule collections of approved and investigational compounds against these cell lines; and measured metabolically active cells after 48 hours of compound treatment as a proxy for cell viability. […] Assay Submitter: Nathalia J. Martinez, National Center for Advancing Translational Sciences, National Institutes of Health, Rockville, MD, USA; email: natalia.martinez@nih.gov Shen, M et al. Quantitative high-throughput phenotypic screening of pediatric cancer cell lines identifies multiple opportunities for drug repurposing. Oncotarget 2017 Dec 19;9(4):4758-4772. PMID 29435139.
# The cells were obtained from University of North Carolina (UNC), Pediatric Preclinical Testing Program (PPT), and Coriell Institute (CI). qHTS cell viability assay: Cells were assayed in growth media at a density of 500-1,000 cells/well. Five microliters of cells were dispensed into 1,536-well, white, solid-bottom, TC-treated plates (Greiner Bio One) using a multidrop dispenser and incubated at 37 degrees C, 5% CO2, under a humidified atmosphere for 5 hours. Twenty-three nanoliters of compounds and controls (neutral control DMSO or positive control bortezomib at final concentration of 2.3 µM) were subsequently transferred by Kalypsys pintool. For primary screens, the MIPE collection was tested at 11-point dilutions (final concentrations range from 0.78 nM to 46 µM) and the NPC collection at 8-point dilutions (final concentrations range from 0.59 nM to 46 µM). Compounds tested in follow-up screens were assayed at 11-point dilutions. Cells were incubated for 48 hours, followed by addition of 3 µL of CellTiter-Glo (Promega). After a 15 min incubation at room temperature, samples were analyzed for luminescence intensity using a ViewLux High-throughput CCD imager equipped with clear filters.
# Potency is the fitted concentration of half-maximal effect.
SMILES,"activity change, negative = cytotoxic",Potency
CCOC(=O)c1c(C(C#N)=CN)c2ccc(Cl)c(Cl)c2n1C,-1.9% (inactive),
CCCN(CCC)c1c([N+](=O)[O-])cc(S(N)(=O)=O)cc1[N+](=O)[O-],,31.7 µM (active)
NC1CC1c1ccccc1 (stereo not given),4.55% (inactive),
N#C[C@H](O[C@@H]1O[C@H](CO[C@@H]2O[C@H](CO)[C@H](O)[C@H](O)[C@H]2O)[C@H](O)[C@H](O)[C@H]1O)c1ccccc1,,24.3 µM (active)
Oc1ccc2c3c1O[C@H]1[C@@H](O)C=C[C@H]4[C@@H](C2)NCC[C@@]341,-1.16% [at 116 µM] (inactive),
CC(=O)OCC1=C(C(=O)O)N2C(=O)[C@@H](N)[C@@H]2SC1,,1.22 µM (active)
CC(=CCCC1=CCC(C2=CC(=O)OC2O)OC1O)CCC1=C(C)CCCC1(C)C (stereo not given),-12.5% (inactive),
COCCOCCO,36.3% [at 116 µM] (inactive),
CCCN1CCO[C@@H]2c3cc(O)ccc3OC[C@@H]21,,21.7 µM (active)
O=C(Oc1ccc([N+](=O)[O-])cc1)N1CCN(Cc2cccc(Oc3ccccc3)c2)CC1,-10.6% (inactive),
C=CC(=O)NCNC(=O)C=C,12.6% [at 116 µM] (inactive),
CC(=O)Nc1ccc(OC[C@](C)(O)C(=O)Nc2ccc([N+](=O)[O-])c(C(F)(F)F)c2)cc1,2.71% (inactive),
CCN1CCN(C(=O)Cc2ccc(Nc3ncc(F)c(Nc4ccc(C(=O)Nc5ccccc5Cl)cc4)n3)cc2)CC1,,12.2 µM (active)
CC(C)(C)NC[C@H](O)c1ccc(O)cc1Cl,11.9% (inactive),
c1ccc(CCCN2CCN(CCOC(c3ccccc3)c3ccccc3)CC2)cc1,,24.3 µM (active)
CN(C)[C@@H]1C(=O)C(C(N)=O)=C(O)[C@@]2(O)C(=O)C3=C(O)c4c(O)cccc4[C@@](C)(O)[C@H]3[C@H](O)[C@@H]12,2.53% (inactive),
COc1ccc(CC2NCCc3cc(OC)c(OC)cc32)cc1OC (stereo not given),-4.93% (inactive),
CC[C@@H]1[C@@H](C)O[C@@](O)([C@@H](C)[C@H](O)[C@H](C)[C@H]2OC(=O)C=CC=C[C@@H](C)[C@@H]([C@@H](C)[C@@H](O)[C@H](C)[C@@]3(O)C[C@H](O[C@H]4C[C@H](O)[C@H](O)[C@H](C)O4)[C@H](CC)[C@@H](C)O3)OC(=O)C=CC=C[C@@H]2C)C[C@H]1O[C@H]1C[C@H](O)[C@H](O)[C@H](C)O1,,0.685 µM (active)
CCOP(=O)(NC(C)C)Oc1ccc(SC)c(C)c1 (stereo not given),9.67% [at 116 µM] (inactive),
O=C(Nc1ccccc1-c1ccc(Cl)cc1)c1cccnc1Cl,-6.82% [at 116 µM] (inactive),

SMILES,"activity change, negative = cytotoxic",Potency
CC(O)CN1CCN(CC(=O)[O-])CCN(CC(=O)[O-])CCN(CC(=O)[O-])CC1.[Gd+3] (stereo not given),9.41% (inactive),
O=[N+]([O-])c1cc([N+](=O)[O-])c2ccccc2c1,-9.97% [at 116 µM] (inactive),
COc1ccc2c(c[n+](C)c3c4cc5c(cc4ccc23)OCO5)c1OC,,17.2 µM (active)
Nc1ccc([N+](=O)[O-])cc1,7.32% [at 116 µM] (inactive),
Cc1c(C(=O)Nc2cccc(C(F)(F)F)c2)cc(-c2ccccc2)n1CCCN1CCOCC1,,27.3 µM (active)
CCOC(=O)Nc1ccc(NCc2ccc(F)cc2)cc1N,-5.84% (inactive),
c1ccc2c(CN3CCNCC3)cccc2c1,0.676% (inactive),
COC[C@H]1OC(=O)c2coc3c2[C@@]1(C)C1=C(C3=O)[C@@H]2CC[C@H](O)[C@@]2(C)C[C@@H]1OC(C)=O,,6.85 µM (active)
O=c1[nH]c2ccc(Cl)cc2c(N[C@@H]2CN3CCC2CC3)c1-c1nc2ccccc2[nH]1,,5.44 µM (active)
CC(C)(C)[C@]1(O)C[C@@H]2OC(=O)C[C@@]23C(=O)O[C@@H]2OC(=O)[C@H](O)C213 (stereo not given in full),5.94% (inactive),
CC(=O)N(C)c1cccc(-c2ccnc3c(C(=O)c4cccs4)cnn23)c1,7.24% (inactive),
C[C@]12CC[C@H](O)CC1=CC[C@H]1[C@H]3CCC(=O)[C@@]3(C)CC[C@@H]12,-6.78% (inactive),
Cc1c(N)nc([C@H](CC(N)=O)NC[C@@H](N)C(N)=O)nc1C(=O)N[C@H](C(=O)N[C@@H](C)[C@H](O)[C@@H](C)C(=O)N[C@@H](C(=O)NCCc1nc(-c2nc(C(=O)NCCC[S+](C)C)cs2)cs1)[C@@H](C)O)C(O[C@H]1O[C@H](CO)[C@H](O)[C@@H](O)[C@@H]1O[C@H]1O[C@H](CO)[C@@H](O)[C@H](OC(N)=O)[C@H]1O)c1cnc[nH]1 (stereo not given in full),,1.37 µM (active)
Clc1ccccc1C(c1ccccc1)(c1ccccc1)n1cccn1,1.69% (inactive),
COC1=CC(C)=C[C@@H](C)[C@@H](O)[C@@H](C)CC(C)=CC=C[C@H](OC)[C@H]([C@@H](C)[C@@H](O)[C@H](C)[C@@]2(O)C[C@@H](O)[C@H](C)[C@@H](C(C)C)O2)OC1=O,,0.0034 µM (active)
C[C@H]1CCCC=CC2C[C@H](O)C[C@@H]2[C@H](O)C=CC(=O)O1 (stereo not given in full),,0.001 µM (active)
Cc1ccccc1-n1c(Cn2ncc3c(N)ncnc32)nc2cccc(C)c2c1=O,,0.0086 µM (active)
CN[C@@H](C)[C@H](O)c1ccccc1,-5.07% (inactive),
Oc1ccc2c3c1O[C@H]1c4[nH]c5c(c4C[C@@]4(O)[C@@H](C2)N(CC2CC2)CC[C@]314)C[C@@]1(O)[C@H]2Cc3ccc(O)c4c3[C@@]1(CCN2CC1CC1)[C@H]5O4,-1.25% (inactive),
CC1=NN=C(c2ccc(N)cc2)c2cc3c(cc2C1)OCO3,7.26% (inactive),
